The assay is described as follows: compounds displacing fluorescent intercalator from DNA, dose response, counter-screen for HCV NS3 helicase inhibitor project, biochemical, fluorescence (AID 2172). As to conditions: fluorescent intercalator displacement from DNA. In general terms: A counterscreen serves to expose hits that act by an unwanted route or on another target.

Structures are written as SMILES. The list shows a part of the results. A number with no mark means an inactive call. The rule behind the calls is not given here.

Experimental findings from PubChem BioAssay AID2172 (The Scripps Research Institute Molecular Screening Center, 2009) are described below.

As usually defined, the IC50 is the concentration at which inhibition is half-maximal.

Regarding `COc1ccc(N2C(=O)/C(=C/c3ccco3)C(=O)NC2=S)cc1`, the IC50 is 28.9 µM.
